High-throughput results: PubChem BioAssay, National Center for Advancing Translational Sciences (NCATS)
A selection: hits, their analogues and other compounds. The true share with any hit is near 1.7%.
RGS4 inh – Inhibitors of Regulator of G Protein Signaling (RGS) 4: qHTS; Regulator of G-protein signaling 4 (Homo sapiens), P49798; Transcreener GDP fluorescence polarization, RGS4-accelerated GTP hydrolysis; Potency, µM (doses to about 114 µM), without a hit: at the top dose activity change, negative = inhibition, actives largely listed as inhibitors; 0.039% of 390,000 active; AID 504845, 2011; also: % is scaled to controls: 0 for no effect and ±100 for the full control effect; nearly all actives have a fitted effect of over 75% in size
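MLSMR compounds (23 nl, pin-transferred) preincubated 10 min at room temperature with a 500nM (2x) first reagent, then RGS4 at 900nM (2x) plus Transcreener GDP mix added; fluorescence polarization (620/688 nm) read before and after 90 min at 30 °C.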
GLP1R inv ag – qHTS of GLP-1 Receptor Inverse Agonists (Inhibition Mode) | Glucagon-like peptide 1 receptor (Homo sapiens), P43220 | HEK293 GLP-1R CRE-luciferase, luminescence, 24 h; GLP-1R form is constitutively active | Potency, µM (titrated, usually from 38.3 µM), for the others: top-dose activity change, negative = inhibition, hits mostly inhibitors | 1.6% of 410,000 active | AID 624417, 2012; also: % is scaled to controls: 0 for no effect and ±100 for the full control effect; nearly all actives have a fitted effect of over 55% in size
Target sequence (P43220 whole entry, looked up): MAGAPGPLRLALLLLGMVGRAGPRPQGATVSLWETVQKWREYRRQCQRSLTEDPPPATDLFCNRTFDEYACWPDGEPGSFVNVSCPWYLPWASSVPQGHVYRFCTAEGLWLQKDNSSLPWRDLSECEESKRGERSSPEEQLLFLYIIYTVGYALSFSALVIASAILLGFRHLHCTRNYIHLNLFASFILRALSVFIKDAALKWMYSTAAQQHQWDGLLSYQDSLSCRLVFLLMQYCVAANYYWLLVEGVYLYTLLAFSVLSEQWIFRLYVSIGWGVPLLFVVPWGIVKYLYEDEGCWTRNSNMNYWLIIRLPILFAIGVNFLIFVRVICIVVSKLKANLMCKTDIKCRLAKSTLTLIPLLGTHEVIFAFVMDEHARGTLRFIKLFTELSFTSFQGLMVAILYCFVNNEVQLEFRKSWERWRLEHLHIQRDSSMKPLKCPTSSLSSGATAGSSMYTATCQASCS
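Constitutively active GLP-1R drives a cAMP-responsive luciferase in stably transfected HEK293 cells; test compounds are added after overnight (12 h) attachment and left 24 hr, and signal loss in luminescence marks inhibition.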
GLP-1R agonist – qHTS of GLP-1 Receptor Agonists. Glucagon-like peptide 1 receptor (Homo sapiens), P43220. HEK293 GLP-1R CRE-luciferase, luminescence, 4-6 h; cells express a hypersensitive GLP-1R form. Potency, µM (top dose mostly 45.6 µM), inactives show at the top dose activation, most hits filed as activators. 0.007% of 380,000 active. AID 624172, 2012; also: % of control where 0% means no effect
PTHR1 agonist – qHTS for PTHR1 Agonists: Primary Screen. Parathyroid hormone/parathyroid hormone-related peptide receptor (Homo sapiens), Q03431. HEK293 GP2 PTHR1 cells, GloSensor cAMP luminescence, 1 h. Potency, µM (doses to about 115 µM), for inactives: at the highest dose activation, most hits filed as activators. 0.075% of 410,000 active; also: nearly all actives have a fitted effect of over 55% in size
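HEK-293-derived GP2 cells expressing PTHR1 and a GloSensor cAMP reporter, 3,000/well, plated overnight, given luciferin plus IBMX (each 0.5 mM as added) for 1 h at 37 °C, then compound for 1 h at 37 °C. Luminescence was read after 15 min at room temperature.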
HEK293 tox – qHTS of GLP-1 Receptor Inverse Agonists: Cytotox Screen | HEK293 cAMP-luciferase reporter cells, luminescence, 24 h | Potency, µM (series often up to 38.3 µM), for the others: at the top dose activity change, negative = inhibition, actives largely listed as inhibitors | 0.13% of 410,000 active | AID 624418, 2012;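 also: loss of luciferase light is scored as toxicity; % is scaled to controls: 0 for no effect and ±100 for the full control effect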
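Here, cytotoxicity is scored as loss of luminescence. The MLSMR collection was tested on cells seeded in medium containing 10% Nu serum, with a 24 hr compound exposure preceded by 12 hours of culture.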
Numbers without * were called inactive; ! = repeats disagree; [ ] = remark or other dose. Calls follow the shape of the dose curve; as a rule, active = well fitted curve in the direction sought with a large enough effect; inconclusive = small, poorly fitted or top-dose-only effect, or another doubt; inactive = no such curve, though single readings can be large; an effect the other way counts as inactive or inconclusive. Potency is read from the fitted curve at half-maximal effect.

CCc1nnc(NC(=O)CSc2nnc(C(C)NC(=O)c3ccccc3F)n2C)s1 (stereo not given) was read as RGS4 inh -27%, GLP1R inv ag 9%, GLP-1R agonist 3%, PTHR1 agonist -57% and HEK293 tox inconclusive.
For CNc1ncnc(NC)c1[N+](=O)[O-] the results were RGS4 inh 13%, GLP1R inv ag 20%, GLP-1R agonist 18%, PTHR1 agonist -23% and HEK293 tox -6%.
CCC(C)Sc1cccc(-c2nc3cc(C)ccn3c2NC2CCCCC2)c1 (stereo not given) was read as RGS4 inh -2%, GLP1R inv ag 5µM*, GLP-1R agonist 2%, PTHR1 agonist -84% and HEK293 tox inconclusive.
Screening COc1ccc(C2CCCCCN2C(=O)C2CCN(S(=O)(=O)c3cccc(C(C)=O)c3)CC2)cc1 (stereo not given) returned RGS4 inh -10%, GLP1R inv ag inconclusive, GLP-1R agonist -2%, PTHR1 agonist -22% and HEK293 tox 11%.
Cc1cccc(C)c1N(CC(=O)Nc1cc(Cl)ccc1Oc1ccccc1)S(C)(=O)=O was read as RGS4 inh 24%, GLP1R inv ag 4.5µM*, GLP-1R agonist -4%, PTHR1 agonist -20%[57.5 µM] and HEK293 tox -16%.
`CCc1nc2c(OCc3ccc(C(F)(F)F)cc3)cccn2c1N(C)C(=O)C1CC1` gave GLP1R inv ag 14µM*, GLP-1R agonist -7%, PTHR1 agonist -24% and HEK293 tox -7%.
For COc1ccc(NC(=O)NC23CC4CC(CC(C4)C2)C3)cc1OC the results were RGS4 inh -5%, GLP1R inv ag inconclusive, GLP-1R agonist 0%, PTHR1 agonist -3%[57.5 µM] and HEK293 tox -11%.
Screening COc1ccc(CN2CCN(CC3CC3)CC2CCO)c(C)c1C (stereo not given) returned RGS4 inh -13%, GLP1R inv ag 4%, GLP-1R agonist -3%, PTHR1 agonist -5% and HEK293 tox 5%.
For CCn1c2ccccc2c2cc(NC(=O)CNCC3CCCO3)ccc21 (stereo not given) the results were RGS4 inh -31%, GLP1R inv ag 10µM*, GLP-1R agonist 10%, PTHR1 agonist inactive and HEK293 tox -11%.
`COc1ccc(NC(=O)[C@H](Cc2c[nH]c3ccccc23)NC(=O)[C@@H]2Cc3ccccc3CN2)cc1` gave RGS4 inh -14%, GLP1R inv ag 5.6µM*, GLP-1R agonist 0%, PTHR1 agonist -14% and HEK293 tox -10%.
[O-]/C(=C(\C(=S)Nc1ccc(SC(F)F)cc1)[n+]1cccc(CO)c1)c1ccc(Cl)s1 was read as RGS4 inh -42%, GLP1R inv ag 5µM*, GLP-1R agonist 10%, PTHR1 agonist -10% and HEK293 tox inconclusive.
Screening CCCn1c(C(C)Nc2nc(-c3cccc(Br)c3)cs2)nc2ccccc21 (stereo not given) returned RGS4 inh -25%, GLP1R inv ag inconclusive, GLP-1R agonist 15%, PTHR1 agonist 0% and HEK293 tox -25%.
CC1(C)CC2CC(C)(CN2/C=N/c2sc3c(c2C#N)CC(C)(C)NC3(C)C)C1 (stereo not given) was read as RGS4 inh 12%, GLP1R inv ag 1.1µM*, GLP-1R agonist 17%, PTHR1 agonist 11% and HEK293 tox inconclusive.
Screening CN(C)C(=O)c1cn(-c2ccccc2)nc1-c1cccs1 returned RGS4 inh -3%, GLP1R inv ag -9%, GLP-1R agonist 15%, PTHR1 agonist inactive and HEK293 tox -1%.
Screening O=C(CSc1nnc(Cn2nnc3ccccc32)o1)N(Cc1ccc(F)cc1)c1ccccc1 returned RGS4 inh 10%, GLP1R inv ag 11µM*, GLP-1R agonist -2%, PTHR1 agonist -73%[57.5 µM] and HEK293 tox 1%.
